# Screens from PubChem.
# ClpP mod: qHTS Assay for Activators of ClpP; AID 651965, 2013; Potency, µM (top dose mostly 57.5 µM); 340,000 compounds, 1.9% hits; purified B. subtilis ClpP, FRET peptide cleavage, 20 min; active = well fitted falling curve with a large enough effect; inconclusive = small, poorly fitted or top-dose-only effect; inactive = no such curve, though single readings can be large or run the other way; note: the source files actives as falling curves though it sought activators and does not explain the sign; nearly all actives have a fitted effect of over 65% in size
#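 FRET quenching reversal measured ClpP activation: 10 microg/mL B. subtilis ClpP at pH 8 with the FRET-FV decapeptide, read at 430 nm after 320 nm excitation. The 20-min minus 0-min signal was scaled between DMSO/no-enzyme wells and ADEP (5.8 microM final).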
# TDP1 block: blocks human tyrosyl-DNA phosphodiesterase 1; recombinant TDP1, AlphaScreen DNA substrate cleavage; AID 485290; Potency, µM (doses to about 130 µM), hits mostly inhibitors; 350,000 compounds, 0.28% hits; note: nearly all actives have a fitted effect of over 40% in size
# Target sequence (Q9NUW8 whole entry, looked up): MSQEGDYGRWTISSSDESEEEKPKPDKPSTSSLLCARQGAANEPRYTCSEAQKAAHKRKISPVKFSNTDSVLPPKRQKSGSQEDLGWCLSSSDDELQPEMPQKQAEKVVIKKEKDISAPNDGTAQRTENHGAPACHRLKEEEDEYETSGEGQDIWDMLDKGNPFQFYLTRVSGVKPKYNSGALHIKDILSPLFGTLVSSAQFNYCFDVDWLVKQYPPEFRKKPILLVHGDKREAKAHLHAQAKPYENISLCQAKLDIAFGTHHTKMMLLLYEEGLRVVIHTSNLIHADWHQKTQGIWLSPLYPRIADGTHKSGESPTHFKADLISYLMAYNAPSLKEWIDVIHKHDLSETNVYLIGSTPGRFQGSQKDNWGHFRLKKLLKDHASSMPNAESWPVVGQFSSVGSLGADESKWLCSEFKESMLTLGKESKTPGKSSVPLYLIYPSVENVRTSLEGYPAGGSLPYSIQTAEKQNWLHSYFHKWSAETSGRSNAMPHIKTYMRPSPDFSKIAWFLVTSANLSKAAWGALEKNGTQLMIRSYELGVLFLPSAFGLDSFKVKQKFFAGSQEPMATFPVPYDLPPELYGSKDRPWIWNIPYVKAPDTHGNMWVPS
#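 Here, a 5' biotin and 3' phosphotyrosine-FITC DNA oligonucleotide reports Tdp1 activity: intact substrate bridges AlphaScreen beads, while cleavage leaves a 3' phosphate and drops signal. All incubations at room temperature.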
# DT40 TDP1 no CPT: qHTS for Inhibitors of human tyrosyl-DNA phosphodiesterase 1 (TDP1): qHTS in cells in absence of CPT; 420,000 compounds, 15% hits; Potency, µM (doses to about 46.2 µM), actives largely listed as inhibitors; DT40 Tdp1-/- hTDP1 cells, no CPT, ATP luminescence, 48 h; AID 686978, 2013; note: nearly all actives have a fitted effect of over 55% in size
#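 Stably hTDP1-transfected Tdp1-null chicken DT40 cells were treated with library compounds minus camptothecin and grown for at least 48 hr at 37 °C, after which cellular ATP was quantified by luminescence.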
# TDP1 cell CPT: growth inhibition of DT40 Tdp1-/-;hTDP1 cells with camptothecin (screen for TDP1 inhibitors) | 420,000 compounds, 12% hits | AID 686979 | Potency, µM (titrated, usually from 46.2 µM), hits mostly inhibitors | chicken DT40 Tdp1-/-;hTDP1 cells + 20 nM CPT, ATP luminescence, 48 h; note: nearly all actives have a fitted effect of over 55% in size
#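 Cell growth measured by CellTiter-Glo luminescence after a minimum 48 h, 37 C compound exposure with 20 nM CPT in Tdp1-knockout DT40 cells stably expressing hTDP1, seeded 400/well; qHTS titration format.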
# Numbers stand for hits; - = inactive; ? = inconclusive; . = no result given; ! = not confirmed by another sample. Shown are actives, neighbours in structure and some others; about 17% of the full set was active somewhere. Unless noted, calls come from the whole dose curve; as a rule, active = well fitted curve in the direction sought with a large enough effect; inconclusive = small, poorly fitted or top-dose-only effect, or another doubt; inactive = no such curve, though single readings can be large; an effect the other way counts as inactive or inconclusive.
SMILES,ClpP mod,TDP1 block,DT40 TDP1 no CPT,TDP1 cell CPT
COc1ccc(Cl)cc1NC(=O)Cn1c(=O)n(-c2ccc(C)cc2)c(=O)c2ccc(C(=O)NCc3ccccc3Cl)cc21,-,-,?,4.61µM
COc1ccc(C(c2nnnn2CC2CCCO2)N2CCN(c3cccc(C)c3C)CC2)cc1 (centres undefined),-,-,18.4µM,?
Cc1cc(NC(=O)COC(=O)c2ccccc2OCCOc2ccccc2)ccc1Br,-,.,?,-
CCN(CC)c1ccc(C(=C2C=CC(=[N+](CC)CC)C=C2)c2ccc(S(=O)(=O)O)cc2S(=O)(=O)[O-])cc1,-,.,?,23µM
O=C1NC(=O)C2C1C(c1cccs1)NN2Cc1ccccc1 (centres undefined),.,-,29µM,29µM
O=[N+]([O-])c1ccc(/C=N/NS(=O)(=O)c2ccc(Cl)cc2)o1,?,-,16µM,9.2µM
O=C1CCN(Cc2ccccc2)C(=S)N1,.,.,-,-
CCC1=Nc2cc(C(=O)NCCCOC)ccc2Sc2ccc(Br)cc21,-,-,1.3µM,1.3µM
Cc1ccc(NC(=O)C(=O)NCC(c2ccc3c(c2)OCO3)N2CCN(C)CC2)cc1C (centres undefined),-,-,?,16µM
Cc1cc(-c2ccc(C(C)C)c(S(=O)(=O)N3CC(=O)Nc4ccccc43)c2)on1,-,-,-,-
C/C(Cc1ccccc1)=N\NC(=O)CNC(=O)c1ccccc1Br,-,-,-,-
O=C(NCc1cc(Cl)cc(Cl)c1)c1csc([C@@H]2C[C@H](O)[C@@H](CO)O2)n1,-,.,-,-
Cn1nccc1C(=O)Nc1ccn(C23CC4CC(CC(C4)C2)C3)n1,-,-,14.6µM,20.6µM
CCNC(=O)C1(C)CCN(C(=O)c2ccccc2C(F)(F)F)C1 (centres undefined),-,.,-,-
CCCOc1cccc(NC(=O)OC2CCN(C)CC2)c1,25.1µM,-,-,-
CC(C)CC1C(=O)N(Cc2cn(Cc3ccco3)nn2)CCS(=O)(=O)N1Cc1ccc(-c2ccc(F)nc2)cc1 (centres undefined),-,.,23µM,?
Fc1ccc(N2CCN(Cc3ccc4c(c3)CN(Cc3cccn3-c3cccnc3)CCO4)CC2)cc1,.,.,21µM,?
CCOc1ccc(N(C)S(=O)(=O)c2ccc3[nH]cc(C(=O)NCC4CCCO4)c(=O)c3c2)cc1 (centres undefined),-,-,?,?
COc1ccc(CNc2ncnc3nc[nH]c23)cc1OC,-,-,-,?
Fc1ccc(N2CCN(c3ncnc4[nH]ncc34)CC2)cc1,-,-,-,-
Cc1ccc(N(C)C)cc1,.,-,.,.
COc1ccc(-c2cc(C(C)=O)c(C)n2CCC(=O)Nc2cccc(C)c2C)cc1,-,-,?,?
CC(=O)c1c(C)[nH]c(C(=O)Nc2nc(-c3ccc(Cl)cc3)cs2)c1C,-,-,?,21µM
CC(C(=O)O)N1CCCCC1 (centres undefined),-,-,-,-
CCOC(=S)SCC(=O)N1CCc2cc(OC)ccc2C1C1C(=O)CCCC1=O (centres undefined),-,.,18.4µM,?
SMILES,ClpP mod,TDP1 block,DT40 TDP1 no CPT,TDP1 cell CPT
COc1cc(NC(=O)c2c(C)nn(-c3ccc(F)cc3)c2-n2cccc2)cc(OC)c1,-,-,.,.
COc1ccc(C2=Nn3c(nnc3-c3ccccc3O)SC2)cc1OC,.,-,.,.
O=C(Nc1ccccc1)C12CC1/C(=N\O)c1ccccc1O2 (centres undefined),.,-,?,?
CCCCCCN1C=CC=C/C1=C\C=C(C#N)C#N,.,-,-,-
c1cncc(-c2ccc3ncnc(NC4CCNCC4)c3c2)c1,.,.,-,-
CCSC1=NCCN1C(=O)C(C)(C)Oc1ccc(Cl)cc1,.,-,?,-
CCCCn1c(Oc2ccc(C(=O)OC)cc2)nc2c1c(=O)n(C)c(=O)n2C,-,-,11µM,16µM
Cc1cc(CN2CCOCC2)c(O)c(C2(C)CCCCC2)c1,-,-,?,-
CCN(CC)CCCNC(=O)Cn1c(-c2cccs2)cc2cc(Cl)ccc21,28µM,-,21µM,?
COCC(=O)OC1CCn2c1nc1c2C(=O)C(C)=C(NC(C)=O)C1=O (centres undefined),-,.,2.3µM,2.6µM
CCc1cccc(NC(=O)CSC2=Nc3ccccc3N=C(c3ccc(F)cc3)C2)c1,-,-,13µM,20.6µM
C=CCNC(=S)NNC(=O)C(CCCC)CC(C)O (centres undefined),-,-,?,?
O=C(C[C@H]1C/C=C/CC[C@@H](Cc2ccc(F)cc2)C(=O)OC[C@H](c2ccccc2)NC1=O)NCCO,-,-,-,-
Cc1ccccc1NC(=O)/C(=C/c1ccco1)c1ccccc1,-,-,12µM,23µM
COc1ccccc1C(NC(=O)CC(C)C)c1c(O)ccc2ccccc12 (centres undefined),35.5µM,-,-,?
Cc1ccc(CN2CCN(CCCn3cnc4c(OCc5ccccc5)ncnc43)CC2)cc1,-,.,?,23µM
O=C(NCCc1nnc2ccc(NCc3ccccc3Cl)nn12)c1ccccc1,.,-,-,-
O=C1CCCCC1(CCc1ccncc1)CCc1ccncc1,-,.,11.6µM,18.4µM
CC(=O)c1c(C)nn(CC(O)Cn2c3c(c4cc(C)ccc42)CCCC3=O)c1C (centres undefined),?,-,?,?
COc1ccc(/C=c2/sc3n(c2=O)C(c2ccccc2OC)C2=C(N=3)c3ccccc3CC2)cc1O (centres undefined),-,-,23.1µM,29.1µM
CN(C)c1ccc(/C=C/c2c[n+](C)cc3ccccc23)cc1,-,.,0.28µM,0.35µM
COc1ccc2c(c1)C(=O)[C@@H](OC(=O)NCCOc1ccccc1)[C@H](c1ccc(OC)c(Br)c1)O2,.,-,.,.
COc1ccc(-c2cc(=O)c3c(O)cc(O)cc3o2)cc1O,.,-,.,.
O=C(O)[C@@H]1CSCN1,.,-,-,-
CCOC(=O)C1=CCC(c2cccs2)N(S(=O)(=O)c2ccc(C)cc2)C1 (centres undefined),-,.,?,?
SMILES,ClpP mod,TDP1 block,DT40 TDP1 no CPT,TDP1 cell CPT
CCN(CC)c1cc(C)c2cc(NC(=O)c3cccc(OC)c3OC)ccc2n1,-,-,6.51µM,16.4µM
O=C(COc1ccc(F)cc1)Nc1nnc(S(=O)(=O)N2CCCC2)s1,-,-,-,-
CSc1nc2c(c(-c3ccc(O)cc3)c1C#N)CCC2,-,-,?,-
CSc1cccc(N2CC(C(=O)N3CCN(S(=O)(=O)c4ccccc4Cl)CC3)CC2=O)c1 (centres undefined),-,-,23µM,?
Cc1cccc(N2CCN(c3ncnc4onc(-c5ccc(F)cc5)c34)CC2C)c1 (centres undefined),?,-,15µM,16µM
CCC(C)n1c(/C=C/c2ccccc2)nc2ccccc21 (centres undefined),-,-,?,?
CC(C)C[C@@H](CN1CCC[C@@H]1CN1C(=S)NC[C@@H]1Cc1ccc(O)cc1)N1C[C@H](Cc2ccc(O)cc2)N(CC2CCCCCC2)C1=S,-,.,16µM,18µM
COc1ccc(Cn2ccnc2SCC(=O)Nc2cc(C(F)(F)F)ccc2Cl)cc1,-,-,-,-
CCC1(C)Cc2ccccc2-c2nc(-c3ccccc3)oc(=O)c21 (centres undefined),-,-,?,-
